Results filed as inconclusive are left out. Entries that show only a call come without a potency. The source made the active and inactive calls. Calls follow the shape of the full dose curve.
Potency is read from the fitted curve at half-maximal effect.

Sequence of Atrial natriuretic peptide receptor 1 (Homo sapiens) (P16066 whole entry, looked up): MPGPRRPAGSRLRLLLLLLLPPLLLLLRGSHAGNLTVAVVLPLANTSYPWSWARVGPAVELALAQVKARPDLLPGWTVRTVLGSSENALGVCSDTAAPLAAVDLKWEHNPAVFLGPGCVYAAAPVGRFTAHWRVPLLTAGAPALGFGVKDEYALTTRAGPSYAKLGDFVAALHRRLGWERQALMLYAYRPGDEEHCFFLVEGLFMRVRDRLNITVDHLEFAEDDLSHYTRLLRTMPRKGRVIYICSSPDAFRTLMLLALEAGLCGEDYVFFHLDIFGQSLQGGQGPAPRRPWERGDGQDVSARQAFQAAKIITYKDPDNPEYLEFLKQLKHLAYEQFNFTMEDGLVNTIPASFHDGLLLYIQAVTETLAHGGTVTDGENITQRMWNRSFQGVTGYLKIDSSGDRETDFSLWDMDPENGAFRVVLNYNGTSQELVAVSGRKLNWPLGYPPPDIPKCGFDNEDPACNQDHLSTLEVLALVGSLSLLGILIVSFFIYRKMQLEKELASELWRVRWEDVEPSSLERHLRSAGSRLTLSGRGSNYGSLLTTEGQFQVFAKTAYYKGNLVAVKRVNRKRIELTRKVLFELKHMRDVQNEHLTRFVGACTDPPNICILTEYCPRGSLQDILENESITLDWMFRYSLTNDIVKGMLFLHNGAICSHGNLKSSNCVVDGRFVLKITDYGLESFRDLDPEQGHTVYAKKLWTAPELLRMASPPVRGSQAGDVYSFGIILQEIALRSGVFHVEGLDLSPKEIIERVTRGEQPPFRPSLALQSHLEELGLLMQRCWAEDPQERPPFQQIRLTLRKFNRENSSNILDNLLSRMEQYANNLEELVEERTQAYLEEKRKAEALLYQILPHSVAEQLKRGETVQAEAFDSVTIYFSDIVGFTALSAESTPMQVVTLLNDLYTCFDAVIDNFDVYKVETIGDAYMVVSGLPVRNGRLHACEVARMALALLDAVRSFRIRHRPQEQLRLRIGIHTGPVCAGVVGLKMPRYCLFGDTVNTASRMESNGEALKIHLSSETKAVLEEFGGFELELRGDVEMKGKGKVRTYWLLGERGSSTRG

The assay concerns the target Atrial natriuretic peptide receptor 1 (Homo sapiens) (UniProt P16066). The assay can be described thus: Natriuretic polypeptide receptor (hNpr1) antagonism - Pilot screen (AID 1347049).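 Also: agonist-evoked cGMP luminescence read 20 min after hNppA addition.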 The settings on record: hNpr1 cells, antagonist mode cGMP read-out; series mostly up to 57.5 µM. In outline:
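Readout is cGMP-driven firefly luciferase luminescence in HEK293 cells carrying hNpr1 and a PDE5-domain GloSensor, read before and 20 min after 0.1 nM hNppA stimulation. Cells had 2% substrate reagent for 2 h and test compound for 30 min.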
For `C[N+](C)(C)CCOP(=O)(O)OP(=O)([O-])OC[C@H]1O[C@@H](n2ccc(N)nc2=O)[C@H](O)[C@@H]1O`, the Potency entry was “inactive”.

`CC(N)C(=O)OC(C)(C)Cc1ccc(Cl)cc1` (configuration not stated): the Potency result is “inactive”.

With `CCNC(=O)[C@H]1O[C@@H](n2cnc3c(N)nc(NCCc4ccc(CCC(=O)O)cc4)nc32)[C@H](O)[C@@H]1O`, the Potency entry is “inactive”.

As for `COc1ccc(/C=C/C(=O)Nc2ccccc2C(=O)O)cc1OC`, the Potency is 9.53 µM (active).

As to `N#C/C(=C\c1ccc(O)c(O)c1)C(=O)NCCCc1ccccc1`, the Potency entry was “inactive”.

As for `CC(C)Cc1ccc([C@H](C)C(=O)O)cc1`, the Potency result was “inactive”.

As to `Cc1ccccc1CNc1ncnc2c1ncn2C1OC(CO)C(O)C1O` (configuration not stated), the Potency result is “inactive”.

The values above are taken from PubChem BioAssay (NCATS).
